The results in this text go back to ChEMBL document CHEMBL1157539, “Thousands of chemical starting points for antimalarial lead identification” (Nature, 2010).

Each structure is given as a SMILES string.

The first test deals with Plasmodium falciparum. As to the kind of experiment: GSK_TCMDC: Inhibition of Plasmodium falciparum Dd2 in whole red blood cells, using parasite LDH activity as an index of growth. Test compounds present at 2uM. The test is classed as functional.
As usually defined, the Inhibition is how much of the control response was suppressed. In turn, `COC(=O)Nc1cc(C(F)(F)F)ccc1N1CCCC(NS(=O)(=O)c2ccc(C(C)(C)C)cc2)C1` (stereo not drawn) showed an Inhibition of 90%.
On the same count and under the same terms, for `COc1ccc(CNCc2ccccc2)cc1-c1ccc(S(=O)(=O)NCCN2CCCC2)c(F)c1.O=C(O)C(F)(F)F` the value was 42%; for `CC(C)(C)c1ccc(-c2ccccc2CNC(=O)c2cccc(O)c2)cc1`, 88%; for `COc1ccc(C)c(Nc2ccnc(Nc3cccc(-c4nc5ccccc5[nH]4)c3)n2)c1.Cl`, 35%.
For the compound `Cc1cc(NCCCCCCN)nc(Nc2ccc(Cl)cc2)n1`, the Inhibition is 26%.
The same measure, in the same setting: the same measure for `CCc1ccc(CN2CCC(NC(=O)c3cc(-c4ccc(N(C)C)cc4)cs3)C2)cc1.O=C(O)C(F)(F)F` (stereo not drawn): 7%; for `N=C1NC(=N)N(OCCCCCCON2C(=N)NC(=N)NC2C=Cc2ccccc2)C(C=Cc2ccccc2)N1` (stereo not drawn): 94%.
Compound `O=c1sn(-c2csc3ccccc23)c2ccccc12` came in with an Inhibition of 54%.

The subject of the next test is HepG2. As to the kind of experiment: GSK_TCMDC: Percent inhibition of human HepG2 cell line. Test compounds present at 10uM. In kind it is functional.
Compound `Cc1ccc(OCC2CCN(c3ncc(C(=O)NC4CC4)cc3Cl)CC2)cc1` gave an Inhibition of 2%.
Same read-out and setting: for `c1ccc(CN2CCN(c3cc(-c4cncc(-c5ccccc5)c4)nc(-c4ccccc4)n3)CC2)cc1` the value was 9%; for `CCCCCCN1CCN(Cc2cccc(NC(=O)c3ccc(Cl)c(Cl)c3)c2)CC1.O=C(O)C(F)(F)F`, 31%; for `Cl.O=C(NC1CCC(CCN2CCc3ccc(-c4cnccn4)cc3CC2)CC1)c1cccc(-n2cccn2)c1` (stereo not drawn), 23%.
In turn, `O=C(O)C(F)(F)F.OCCN1CCN(Cc2ccc(-c3cccc(-c4nc5cc(C(F)(F)F)ccc5[nH]4)c3)cc2)CC1` had an Inhibition of 29%.
For the compound `O=C(Nc1cc(Cl)c(Cl)cc1NC(=O)c1cccc(-c2ccccc2)c1O)c1cccc(-c2ccccc2)c1O`, the Inhibition was 79%.
With `CNc1nc(N/N=C/c2cc3c(cc2[N+](=O)[O-])OCO3)nc(Nc2cccc(C(F)(F)F)c2)n1`, the Inhibition is recorded as 0%.
On the same count and under the same terms, for `Fc1ccc2c(NN=Cc3ccc(Cl)cc3)ccnc2c1` the value was 7%; for `Cc1ccc(NC(=O)c2ccc3nccnc3c2)cc1OC1CCN(Cc2ccc(F)cc2)CC1.O=C(O)C(F)(F)F`, 16%.
As for `COc1ccc(NC(=O)Nc2ccc(C)c(-c3ccc(C(=O)NCCN4CCCC4)cc3)c2)cc1`, the Inhibition worked out at 18%.
Take `N#Cc1ccc(CN2CCCN(Cc3cccc(NC(=O)c4ccc(-c5ccccc5)cc4)c3)CC2)cc1.O=C(O)C(F)(F)F`: the Inhibition was 33%.
For the compound `CN(C)C(=O)c1cc(CNCc2ccccc2)ccc1-c1cccc(CNCc2ccc(-c3ccccc3)cc2)c1.O=C(O)C(F)(F)F`, the Inhibition is given as 27%.
`CN1CCC(Oc2ccc(NC(=O)c3ccc4c(=O)n(Cc5ccccc5)cnc4c3)cc2Cl)CC1` registered an Inhibition of 23%.
The same measure, in the same setting: for `Cl.Clc1ccc(CCNCCCCCCNCCc2ccc3c(c2)OCO3)cc1` the value was 23%.
`COc1cc(F)c2nccc([C@@H](O)CN3CCC(NCc4nc5cccc(F)c5[nH]4)CC3)c2c1.O=C(O)C(=O)O` showed an Inhibition of 11%.
Regarding `Cc1c(CNCCCNc2nc3cscc3[nH]2)sc(C(F)F)c1Br.Cl`, the Inhibition is 1%.
For the compound `CCOC(=O)c1ccc(NC(=O)Nc2ccc(-c3cccc(-c4nc5cc(F)ccc5[nH]4)c3)cc2)cc1`, the Inhibition was 98%.
As for `c1ccc(-c2nc(Nc3nc4ccccc4[nH]3)[nH]c2-c2ccccc2)cc1`, the Inhibition was 14%.
Still for that read-out and setting: for `COc1ccc2nccc(NC(=O)C3(O)CCC(NCc4ccc5c(c4)NCCS5)CC3)c2n1.Cl` (stereo not drawn) the value was 1%; for `Cc1cccc2nc(-c3cccc(-c4cccc(NC(=O)C(C)CN(C)C)c4)c3)[nH]c12` (stereo not drawn), 16%.
The same measure, in the same setting: for `Cc1cc(NCC(C)C)c2[nH]nc(-c3ccccc3)c2n1` the value was 9%; for `COc1ccc(Nc2ncc3c(-c4cccc(NC(=O)Cc5cccc(F)c5)c4)c[nH]c3n2)cc1OC`, 24%.
Still for that read-out and setting: for `CCCC(C)Nc1nc(C)cc(N[C@@H](Cc2ccccc2)C(=O)Nc2ccccc2)n1.O=C(O)C(F)(F)F` (stereo partly drawn) the value was 50%.
The compound `CC(C)c1cc(Oc2c(I)cc(CCNC(=N)N)cc2I)ccc1O.Cl` came in with an Inhibition of 19%.
The compound `Cc1ccccc1NC(=O)C1CSCN1C(=O)OCc1ccccc1` (stereo not drawn) gave an Inhibition of 8%.
Same read-out and setting: the same measure for `COc1ccc(-c2ccc(NC(=O)c3ccc(C#N)cc3)cc2)cc1CN1CCNCC1.O=C(O)C(F)(F)F`: 23%; for `O=C(/C=C/c1ccc(Cl)c(Cl)c1)N1CCCC(CCCN2CCC(c3c[nH]c4ccccc34)CC2)C1` (stereo not drawn): 30%; for `COc1ccc([N+](=O)[O-])cc1N(Cc1ccccc1-c1ccccc1)S(=O)(=O)c1ccc(C(F)(F)F)cc1[N+](=O)[O-]`: 2%.
In the case of `COc1ccc(CN2CCCC(N3CC4(OC3=O)c3ccccc3-c3ccccc34)C2)c(O)c1` (stereo not drawn), the Inhibition came out at 14%.
The same measure, in the same setting: the same measure for `O=C(NCCCCCCNCc1ccc(-c2ccccc2)cc1)Nc1ccc(Cl)c(Cl)c1`: 14%.
With `COc1cc(C(=O)Nc2ccc(-c3nc4ccccc4[nH]3)cc2)cc(OC)c1OC`, the Inhibition is on record as 13%.
As for `CC(Cc1ccc(C(=O)OCCOC(=O)c2ccc(CC(C)NCC(O)c3cccc(C(F)(F)F)c3)cc2)cc1)NCC(O)c1cccc(C(F)(F)F)c1` (stereo not drawn), the Inhibition is reported as 10%.
With `COC(=O)Nc1cc(C(F)(F)F)ccc1N1CCCC(NS(=O)(=O)c2ccc(C(C)(C)C)cc2)C1` (stereo not drawn), the Inhibition worked out at 0%.
On to `COc1ccc(CNCc2ccccc2)cc1-c1ccc(S(=O)(=O)NCCN2CCCC2)c(F)c1.O=C(O)C(F)(F)F`, for which the Inhibition came to 29%.
On to `CC(C)(C)c1ccc(-c2ccccc2CNC(=O)c2cccc(O)c2)cc1`, for which the Inhibition stood at 3%.
The same measure, in the same setting: the same measure for `COc1ccc(C)c(Nc2ccnc(Nc3cccc(-c4nc5ccccc5[nH]4)c3)n2)c1.Cl`: 27%; for `Cc1cc(NCCCCCCN)nc(Nc2ccc(Cl)cc2)n1`: 25%; for `CCc1ccc(CN2CCC(NC(=O)c3cc(-c4ccc(N(C)C)cc4)cs3)C2)cc1.O=C(O)C(F)(F)F` (stereo not drawn): 29%.
On to `N=C1NC(=N)N(OCCCCCCON2C(=N)NC(=N)NC2C=Cc2ccccc2)C(C=Cc2ccccc2)N1` (stereo not drawn), for which the Inhibition was 17%.
On the same count and under the same terms, for `O=c1sn(-c2csc3ccccc23)c2ccccc12` the value was 14%.
